LYPLA1 inh = LYPLA1 inhibitors, primary screen, counter-screen for PME1 inhibitor project, biochemical, fluorescence polarization, FP-Rh probe ABPP | Acyl-protein thioesterase 1 (Homo sapiens), O75608 | recombinant LYPLA1 | inhibition, % at 5.9 µM | 320,000 compounds, 0.16% hits;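 active means inhibition above the mean of all tested compounds plus 3 SD, set per campaign, cut at about 14% in these data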;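 further: inhibitors block serine hydrolase probe labeling of LYPLA1 so polarization falls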
ZTA DNA inh = ZTA (EBV) inhibition in EBNA-1 counter-screen; P03206; ZTA-DNA binding, fluorescence polarization; inhibition, % at 11 µM; 320,000 compounds, 0.15% hits; in the data active means inhibition above about 33%
Target sequence (P03206 whole entry, looked up): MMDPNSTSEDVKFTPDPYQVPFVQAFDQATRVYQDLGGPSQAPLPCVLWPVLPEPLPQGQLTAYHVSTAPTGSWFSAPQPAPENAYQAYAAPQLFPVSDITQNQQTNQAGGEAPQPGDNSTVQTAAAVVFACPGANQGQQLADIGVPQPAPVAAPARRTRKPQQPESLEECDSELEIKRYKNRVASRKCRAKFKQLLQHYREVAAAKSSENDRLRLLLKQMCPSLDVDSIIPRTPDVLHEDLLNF
EBNA-1 inh = EBNA-1 DNA-binding inhibitors, primary screen, biochemical, fluorescence polarization. inhibition, % at 14.8 µM. 300,000 compounds, 0.34% hits. AID 1950, 2009; in the data active means inhibition above about 28%
PREPL inh = PREPL enzyme inhibitors, primary screen, biochemical, fluorescence polarization; Prolyl endopeptidase-like (Homo sapiens), Q4J6C6; recombinant PREPL, fluorescence polarization activity-based probe; inhibition, % at 5.96 µM; 320,000 compounds, 0.68% hits; AID 2751, 2010
LYPLA2 counter = LYPLA2 inhibitors, primary screen, counter-screen for PME1 inhibitor project, biochemical, fluorescence polarization, FP-Rh probe ABPP. Acyl-protein thioesterase 2 (Homo sapiens), O95372. 320,000 compounds, 0.38% hits. inhibition, % at 5.9 µM. recombinant LYPLA2. AID 2177, 2009;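 active means inhibition above the screen-wide mean plus 3 SD, limit set per campaign, cut at about 26% in these data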
Target sequence (O95372 whole entry, looked up): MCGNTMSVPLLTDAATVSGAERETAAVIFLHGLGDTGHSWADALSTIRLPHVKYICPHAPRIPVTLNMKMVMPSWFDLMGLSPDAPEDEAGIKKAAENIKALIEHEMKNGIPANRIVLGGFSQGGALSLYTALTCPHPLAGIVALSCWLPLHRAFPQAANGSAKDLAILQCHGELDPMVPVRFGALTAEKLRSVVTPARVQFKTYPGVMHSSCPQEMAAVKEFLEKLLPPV
PREPL confirm = human PREPL enzyme inhibitors, confirmation, biochemical, fluorescence polarization | shares compounds with PREPL inh | recombinant PREPL, fluorescence polarization activity probe | inhibition, % at 5.96 µM | 2,000 compounds, 67% hits
Large screens that a line does not name were inactive (follow-up assays come after a bar, where shown). Most compounds without a hit are left out; they make up all but 1.3% or so of the library. Unless noted, no stated cut-off is given here; in the data, active means inhibition above about 43%; inactive means the rest.

CC1CCC(NC(=O)C2CCC(CNS(=O)(=O)c3cccc4cccnc34)CC2)CC1 (stereo not drawn)	none
O=C(C1=C[C@@H](c2ccc3c(c2)OCO3)C[C@@H](OCc2ccc(CO)cc2)O1)N1CCOCC1	PREPL inh 50.3 | PREPL confirm 43.7
C[C@H](CO)N1C[C@H](C)[C@@H](CN(C)C(=O)Nc2ccc(C(F)(F)F)cc2)Oc2ccc(NC(=O)c3ccncc3)cc2C1=O	PREPL inh 51 (no result: LYPLA1 inh, ZTA DNA inh, EBNA-1 inh, LYPLA2 counter) | PREPL confirm 46
Cc1ccc2c(c1)N(C(=O)CCC(=O)NCCCN1CC(C)CC(C)C1)CCO2 (stereo not drawn)	none
CC(C)Cn1c(=O)c2sccc2n2c(CCCC(=O)N3CCC(N4CCCCC4)CC3)nnc12	none
COc1cc(CNc2ccc3[nH]c(=O)[nH]c3c2)ccc1OCc1ccc(Cl)cc1	none
C[C@H](CO)N1C[C@H](C)[C@@H](CN(C)S(=O)(=O)c2ccc(F)cc2)Oc2c(NC(=O)Cc3ccccc3)cccc2C1=O	PREPL inh 44 (no result: LYPLA1 inh, ZTA DNA inh, EBNA-1 inh, LYPLA2 counter) | PREPL confirm inactive
CCO[C@H]1OC(C(=O)N2CCN(Cc3ccc4c(c3)OCO4)CC2)=C[C@@H](c2ccc(Br)cc2)[C@@H]1CCCO	PREPL inh 47.2 | PREPL confirm 44.2
COc1cc(/C=C2/SC(=S)N(CC(=O)O)C2=O)ccc1OC(=O)c1cccs1	PREPL inh 59 | PREPL confirm 62
COc1ccc2[nH]c3c(N4CCc5ccccc5C4)ncnc3c2c1	PREPL inh 60 | PREPL confirm 56
O=C(C1=C[C@@H](c2ccc(C(F)(F)F)cc2)C[C@@H](OCCCCO)O1)N1CCN(Cc2ccccc2)CC1	PREPL inh 65.5 | PREPL confirm 56.0
Cc1c(NC(=O)CSCc2c(F)cccc2Cl)c(=O)n(-c2ccccc2)n1C	none
CC(C)[C@H](CN1CCC[C@H]1CN1C(N)=NC[C@H]1C(C)C)N1C[C@@H](Cc2ccccc2)N(CCCC2CCCC2)C1=N	PREPL inh 60.7 (no result: LYPLA1 inh, ZTA DNA inh, EBNA-1 inh, LYPLA2 counter) | PREPL confirm 58.7
Cc1ccc2c(c1)C1CC(C)(O2)N(c2cccc(C(=O)NC3CCN(Cc4ccccc4)CC3)c2)C(=O)N1 (stereo not drawn)	none
NS(=O)(=O)c1ccc(CCNC(=O)c2cc([N+](=O)[O-])ccc2N2CCOCC2)cc1	none (no result: EBNA-1 inh)
O=C(CN1C(=O)COc2ccc(Cl)cc21)Nc1ccc2c(c1)OCCO2	none
CCOC(=O)CC1C(=O)NCCN1C(=O)c1c(Cl)cccc1Cl (stereo not drawn)	none
COc1ccc(/C=N\NC(=O)c2cc(O)c(O)c(O)c2)cc1CN1CCN(c2ccc(F)cc2)CC1	PREPL inh 54.4 | PREPL confirm inactive
COc1ccc(C2c3ccc4ccccc4c3Oc3ncn(CCCN(C)C)c(=N)c32)cc1 (stereo not drawn)	PREPL inh 45 | PREPL confirm inactive
NS(=O)(=O)c1ccc(CCNCc2cccnc2)cc1	none
COc1ccc(-c2cc(C(=O)Nc3c(C)nn(Cc4ccccc4)c3C)no2)cc1	none
CC(=O)Nc1ccc(NC(=O)CCNS(=O)(=O)c2cccc3nsnc23)cc1	none
Brc1cc(-c2ccccc2)nc(-c2ccccc2)n1	none
COc1ccc(NC(=O)Nc2cccc3c2O[C@@H](CN(C)CC2CCCCC2)[C@@H](C)CN([C@H](C)CO)C3=O)cc1	PREPL inh 57 (no result: LYPLA1 inh, ZTA DNA inh, EBNA-1 inh, LYPLA2 counter) | PREPL confirm 51
O=C(c1cc(S(=O)(=O)N2CCOCC2)c(Cl)cc1Cl)N1CCN(S(=O)(=O)c2cccc(F)c2)CC1	none (no result: LYPLA1 inh, ZTA DNA inh, EBNA-1 inh, LYPLA2 counter)
CCC(=O)N1CCN(c2ccc(NC(=O)COc3cccc(C)c3C)cc2)CC1	PREPL inh 53 | PREPL confirm 56
COc1cc2c(C#N)c(N3CCN(c4ccccc4OC)CC3)nc(N)c2c(N)n1	PREPL inh 49 | PREPL confirm 46
C#CCOCCOCCOCCNc1nc(N2CCN(C(=O)[C@H](Cc3ccc(O)cc3)n3cc([C@@H](N)CC(C)C)nn3)CC2)nc(N2CCN(C(=O)[C@H](Cc3cc4ccccc4[nH]3)n3cc([C@@H](N)CC(C)C)nn3)CC2)n1	PREPL inh 53 | PREPL confirm 50
O=C(COC(=O)c1ccc(S(=O)(=O)N2CCCCC2)cc1)Nc1ccccc1	none (no result: EBNA-1 inh)
O=[N+]([O-])c1ccc(N2CCN(Cc3cccc([N+](=O)[O-])c3)CC2)cc1	PREPL inh 44.9 | PREPL confirm 44.2
CC1CCN(C(=O)Nc2ccc3nsnc3c2)CC1	none
Cc1ccc(NS(=O)(=O)c2cc3c4c(cccc4c2)C(=O)NC3=O)cc1C	PREPL inh 45 | PREPL confirm inactive
COc1ccc(NC2CCCN(C(=O)Cn3ccc(C)n3)C2)cc1OC (stereo not drawn)	none
CC(=O)Nc1ccc(C(=O)CSc2nnnn2C)cc1	none
Cc1ccc2nc3c(cc(C(=O)NCCc4ccccc4)c(=N)n3CCN3CCOCC3)c(=O)n2c1	PREPL inh 45 | PREPL confirm inactive
O=C(COC(=O)c1cc([N+](=O)[O-])ccc1N1CCOCC1)Nc1c(Cl)cccc1C(F)(F)F	none
CC(C)[C@@H]1CN=C(N)N1C[C@@H]1CCCN1C[C@H](C)N1C[C@@H](Cc2ccccc2)N(CCc2ccc(Cl)c(Cl)c2)C1=N	PREPL inh 63.1 (no result: LYPLA1 inh, ZTA DNA inh, EBNA-1 inh, LYPLA2 counter) | PREPL confirm 61.2
CC(=O)N1CCc2ccccc2C1CC(=O)O (stereo not drawn)	none
O=C(Oc1ccc2ccc(=O)oc2c1)c1cccs1	PREPL inh 45.3 | PREPL confirm 59.8
C[C@@H]1CN([C@H](C)CO)C(=O)c2cc(NC(=O)Nc3cccc4ccccc34)ccc2O[C@H]1CN(C)Cc1ccc(C(F)(F)F)cc1	none (no result: LYPLA1 inh, ZTA DNA inh, EBNA-1 inh, LYPLA2 counter)
CCOc1ccc(Nc2c3ccccc3nc3ccccc23)cc1	PREPL inh 56 | PREPL confirm 60
C=CCOc1ccc(/C=C2\C(=N)N3N=C(S(=O)(=O)CC)SC3=NC2=O)cc1OC	none
Cc1cc(C)cc(N(CCC#N)C(=O)COC(=O)CNC(=O)c2sc3ccccc3c2Cl)c1	PREPL inh 43 | PREPL confirm inactive
CC(=O)Oc1ccc(/C=N\NC(=O)c2cc3c(ccc4ccccc43)o2)cc1	none
CCc1ccc(OCC(=O)Nc2ccc(N3CCN(C(=O)c4ccccc4)CC3)cc2)cc1	PREPL inh 58 | PREPL confirm 56
COc1ccc(/C=C(/NC(=O)c2ccc(OC)c(OC)c2)C(=O)NCCc2c[nH]c3ccccc23)cc1	none
CCC[C@@H](CN1CCC[C@H]1CN1C(N)=NC[C@@H]1Cc1ccccc1)N1C[C@@H]([C@H](C)CC)N(CCCC2CCCC2)C1=N	PREPL inh 53.8 (no result: LYPLA1 inh, ZTA DNA inh, EBNA-1 inh, LYPLA2 counter) | PREPL confirm 51.7
Cc1ccc(S(=O)(=O)NCC(=O)OCC(=O)N(CCC#N)c2ccccc2)cc1	PREPL inh 47 (no result: LYPLA1 inh, ZTA DNA inh, EBNA-1 inh, LYPLA2 counter) | PREPL confirm inactive
CCn1c(=O)c(C(=O)CN2CC(C)OC(C)C2)c(N)n(Cc2ccccc2)c1=O (stereo not drawn)	none
CN(C)c1ccc(CN(C(=O)/C=C/c2ccccc2Cl)C2CCS(=O)(=O)C2)cc1 (stereo not drawn)	PREPL inh 50 | PREPL confirm 49
CC1CC(=O)c2c(cc3c(-c4c(O)cc(O)c5c(O)c6c(cc45)OC(C)CC6=O)c(O)cc(O)c3c2O)O1 (stereo not drawn)	PREPL inh 77 | PREPL confirm inactive

Screening results deposited in PubChem by The Scripps Research Institute Molecular Screening Center.
